Source: PubChem BioAssay (National Center for Advancing Translational Sciences (NCATS))
Sfp PPTase inh = inhibitors of Bacillus subtilis Sfp phosphopantetheinyl transferase; Potency, µM, usual class: inhibitors; Biochemical Sfp PPTase activity, qHTS; AID 1490; 310,000 tested, 3.5% active; Q9F4F7;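 note: the enzyme is Sfp with the accession as filed and its product quenches rhodamine fluorescence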
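Sfp 15 nM + cpd, 15 min RT; start w/ rhodamine-CoA 5 uM, BHQ-2-YbbR 12.5 uM (final); 50 mM Hepes pH 7.6, 10 mM MgCl2, 0.01% NP-40, 0.01% BSA; read 525/598 nm at 0 and 30 min.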
ALOX12 inh = inhibitors of human 12S-lipoxygenase ALOX12; Potency, µM (highest dose often 108 µM), most hits filed as inhibitors; AID 1671190; 580,000 tested, 1.1% active; purified 12hLO, xylenol orange hydroperoxide absorbance
Target sequence (P18054 whole entry, looked up): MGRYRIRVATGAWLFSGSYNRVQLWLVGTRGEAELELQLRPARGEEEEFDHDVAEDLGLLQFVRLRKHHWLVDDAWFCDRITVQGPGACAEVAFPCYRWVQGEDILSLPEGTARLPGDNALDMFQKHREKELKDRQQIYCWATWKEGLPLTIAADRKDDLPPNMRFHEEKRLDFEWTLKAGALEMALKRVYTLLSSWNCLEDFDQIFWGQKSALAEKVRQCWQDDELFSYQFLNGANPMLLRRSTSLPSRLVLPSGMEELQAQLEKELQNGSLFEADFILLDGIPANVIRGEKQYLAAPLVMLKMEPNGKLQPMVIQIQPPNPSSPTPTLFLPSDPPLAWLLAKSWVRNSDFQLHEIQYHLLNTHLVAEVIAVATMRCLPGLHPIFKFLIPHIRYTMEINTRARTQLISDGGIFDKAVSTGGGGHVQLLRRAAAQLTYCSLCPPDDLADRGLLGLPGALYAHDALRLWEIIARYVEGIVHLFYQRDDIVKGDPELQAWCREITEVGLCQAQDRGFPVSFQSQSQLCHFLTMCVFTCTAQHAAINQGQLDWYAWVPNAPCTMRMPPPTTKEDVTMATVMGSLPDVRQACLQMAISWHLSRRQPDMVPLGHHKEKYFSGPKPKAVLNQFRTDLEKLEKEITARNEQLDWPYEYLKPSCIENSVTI
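Purified human 12hLO (150 nM final) in 25 mM Hepes, 0.01% Triton X-100, pH 7.0 was preincubated 15 min at room temperature with compound. Then 40 uM arachidonic acid was added, 30 min. Hydroperoxide was read by Fe-XO absorbance ratio 573/405 nm.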
VDR inhibitor = blocks the human vitamin D receptor | 400,000 tested, 0.93% active | AID 504847 | Potency, µM, actives largely listed as inhibitors | VDR-SRC2-3 peptide fluorescence polarization, 2 h | P11473
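Signal is fluorescence polarization, reporting how far test compounds block the interaction of VDR with the SRC2-3 coregulator peptide after a 2 h room-temperature incubation.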
G9a block = G9a (human) methyltransferase inhibition; G9a H3K9 monomethylation, AlphaScreen, 2 h; Q96KQ7; Potency, µM (highest dose often 102 µM), usual class: inhibitors; 350,000 tested, 8.8% active; note: nearly all actives have a fitted effect of over 75% in size
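Quantitative HTS format: methyltransferase activity on a biotin-tagged H3K9 peptide is measured by AlphaScreen, using a rabbit anti-monomethyl-H3K9 antibody with streptavidin donor and anti-IgG acceptor beads. Final levels are 20 nM enzyme, 500 nM peptide, 20 uM SAM; 2 h RT.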
Glioma ERSR ind = inducers of ER stress response in human glioma cells; U87-MG GRP78 promoter luciferase reporter, 16 h; 420,000 tested, 0.02% active; AID 602332; Potency, µM, actives largely listed as activators; note: series mostly up to about 76 µM; nearly all actives have a fitted effect of over 35% in size
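Stably transfected U87-MG human glioma cells carrying a GRP78-based luminescent sensor were seeded at 1000 cells/well, pin-dosed with compounds and incubated 16 h. Luciferase reagent was then added, and end-point luminescence was read after 10 min at room temperature.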
A number is an active result; 0 = inactive; ? = inconclusive; - = no result given; ! = a repeat was not active; [ ] = remark or other dose. The entries come from a sample that favours hits as a whole. Calls come from the whole dose curve; as a rule, active = well fitted curve in the direction sought with a large enough effect; inconclusive = small, poorly fitted or top-dose-only effect, or another doubt; inactive = no such curve, though single readings can be large; an effect the other way counts as inactive or inconclusive.

SMILES	Sfp PPTase inh	ALOX12 inh	VDR inhibitor	G9a block	Glioma ERSR ind
O=C(Nc1ccccc1)O[C@@H]1CO[C@H]2[C@@H]1OC[C@@H]2NC(=S)Nc1ccccc1	-	71µM	-	-	-
Cc1cccc(C)c1Nc1c(-c2ccsc2)nc2ccc(Cl)cn12	-	0	0	?	0
O=c1cc(-c2ccc(O)c(O)c2)oc2ccc3ccccc3c12	-	?	0	56.2µM	0
Cc1cc(=O)n2[nH]c(CCC(=O)O)nc2n1	0	0	0	0	0
COc1cc(OC)cc(-c2nnc(SCC(=O)c3ccc([N+](=O)[O-])cc3)o2)c1	-	0	0	0	0
CC(C)(C)C(=O)/C=c1/[nH]c(=O)/c(=C/c2cccc(C(F)(F)F)c2)s1	-	0	-	-	-
CC(/C=N/n1c(COc2ccccc2)n[nH]c1=S)=C\c1ccco1	0	?	0	3.2µM	0
COc1ccc(N2CCN(c3cc(C)c4ccc(C)cc4n3)CC2)cc1	0	0	0	8.9µM	0
NCCCC(N)(C(=O)O)C(F)F (configuration not stated)	0	0	0	7.1µM!	0
CC(C)=CCCC1(C)C=Cc2c(O)c3c(c(CC=C(C)C)c2O1)OC12C(=CCCC1C(C)(C)O[C@@]2(C/C=C(\C)C(=O)O)C(=O)O)C3=O (some centres not stated)	0	?	45µM	0[2.33 µM]	0
Cc1nc(NS(=O)(=O)c2ccc(Cl)s2)c2c3c(sc2n1)CCCC3	0	?	0	50µM	0
CCOc1cccc(C(=O)N(Cc2ccc(N(C)C)cc2)CC2CCCO2)c1 (configuration not stated)	-	0	0	14µM	0
CCOc1ccc(CNC(=O)CSc2c3c(nc4cc(Cl)ccc24)CCCC3)cc1	-	0	0	0	0
Cn1c(=O)cc(C(=O)NC2CCCc3c2[nH]c2ccccc32)c2ccccc21 (configuration not stated)	-	40µM	-	-	-
O=C(CSc1ccc2c(c1)OCCO2)Nc1ccc(Br)cn1	0	?	0	45µM	0
Cc1cc(SC(C)C(=O)c2ccc(Cl)cc2)nc2ccccc12 (configuration not stated)	-	0	-	-	-
CC(=O)c1cccc(NC(=O)C2CCN(c3nc4ccccc4nc3OC(C)C)CC2)c1	-	0	-	-	-
O=C(CCc1ccccc1)Nc1cccc2cccnc12	-	0	-	-	-
CC(C)c1ccc(NC(=O)C2C3C=CC(CC3)C2C(=O)O)cc1 (configuration not stated)	-	0	0	-	0
Oc1ccc2ccccc2c1N=Nc1ccccn1	0	0	0	3.2µM	0
O=C(CSc1nc2c(c(=O)n1CCc1ccccc1)SCC2)Nc1ccc(Cl)cc1	-	0	-	-	-
COc1cc(C(=O)Nc2cc(Cl)ccc2OCC2CCCO2)cc(OC)c1OC (configuration not stated)	-	0	-	-	-
O=[N+]([O-])c1ccc(N2CCN(Cc3ccccc3)CC2)nc1	0	0	0	?	0
CS(=O)(=O)c1ccc(C(=O)OC2CCOC2=O)cc1[N+](=O)[O-] (configuration not stated)	0	0	0	50.1µM	0
CC(C)(C)n1nnnc1C(c1ccccc1)N1CCN(C(=O)c2ccco2)CC1 (configuration not stated)	-	0	-	-	-
SMILES	Sfp PPTase inh	ALOX12 inh	VDR inhibitor	G9a block	Glioma ERSR ind
Cc1ccc(NC(=O)CN2C(=O)S/C(=C\c3ccc(-c4cccc(C(=O)O)c4C)o3)C2=O)cc1C	44.7µM	?	0	17.8µM	0
COc1ccc(-n2c(Cc3cccn3C)nnc2SCC(=O)Nc2cc(Cl)ccc2OC)cc1	0	0	0	40µM	0
Oc1ccc(C2CCN(c3ccnc4ccccc34)CC2)cc1O	-	3.1µM	-	-	-
O=C(Nc1cccc2ccccc12)C(C(=O)Nc1cccc2ccccc12)C12CC3CC(CC(C3)C1)C2	-	0	-	-	-
COc1ccc(-c2nn(C)c(=O)c3ccccc23)cc1NC(=O)c1ccc(C)cc1	-	0	-	-	-
COc1ccc(Cl)cc1NC(=O)Cn1c(C)cc(=O)n2nc(-c3cccs3)nc12	-	0	-	-	-
C[C@@H]1O[C@@H](O[C@H]2[C@H](Oc3cc(O)c4c(c3)O[C@H](c3ccc(O)cc3)CC4=O)O[C@H](CO)[C@@H](O)[C@@H]2O)[C@H](O)[C@H](O)[C@H]1O	0	0	0	45µM	0
Cc1ccc(NC(=O)c2c(Nc3ccccc3C)sc(C(=O)c3ccccc3)c2N)cc1	-	0	0	?	0
COc1ccc(C(=O)NCC(c2cccs2)N2CCOCC2)cc1OC (configuration not stated)	-	0	0	0[12.7 µM]	0
O=C(CCc1cccnc1)NC(C1CC1)C1CC1	-	0	-	-	-
CC(=O)NNc1nc(-c2ccc(NC(C)=O)cc2)cs1	50µM	0	0	?	0
Cc1nc2sc(C(c3ccccc3)N3CCN(C(=O)c4ccco4)CC3)c(O)n2n1 (configuration not stated)	0	0	0	0	0
O=C(/C(N=Nc1cccc(C(F)(F)F)c1)=C(/O)c1cccs1)C(F)(F)F	0	?	0	20µM	0
COc1ccc(NC2(c3ccc(Cl)cc3)C(=O)c3ccccc3C2=O)cc1	0	0	0	28µM	0
CCOC(=O)C1=C(C)OC(N)=C(C#N)C1c1cc2c(cc1Br)OCO2 (configuration not stated)	0	?	0	?	0
CCOc1ccc(C(C)=O)cc1N1C(=O)C2C3C=CC(O3)C2C1=O (configuration not stated)	7.9µM	-	22µM	?	0
O=C(c1cccc(NS(=O)(=O)c2ccc(F)c(F)c2)c1)N1CCN(C(c2ccccc2)c2ccccc2)CC1	0	0	0	50µM	0
